# PubChem BioAssay AID720607 (Broad Institute, 2013)
# Inconclusive results are not listed. Calls of active or inactive are those of the source.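 Rule for the calls: active = compounds that lower cell viability with a fitted half-maximal potency within a set limit tied to top dose; inconclusive = flat fitted activity from -70 to -30, or unreliable fit; inactive = flat near zero, opposite effect, or weaker potency.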
# Test: CCRF-CEM leukemia cell viability loss, dose response, HRAS target identification, CellTiter-Glo ATP luminescence, 8/24/48 h, dry powder (AID 720607)
# Settings: 8-48 h; for activity change: top conc, at 35 µM, stronger effect = lower value
Compound,activity change (8 h series),activity change (24 h series),"activity change, negative = cytotoxicity (at 35 µM (top of the series))"
COC(=O)c1ccc([C@@H]2c3[nH]c4ccccc4c3C[C@@H](C(=O)OC)N2C(=O)CCl)cc1,-77.8%,-98.1%,–
C#CCCCC(=O)NCCOCCOCCOc1ccc(N(C(=O)CCl)C(C(=O)NCCc2ccccc2)c2cccs2)cc1Cl (stereo not drawn),-87.7%,-97.5%,–
CC(C)(C)OC(=O)NCCOCCOCCOc1ccc(N(C(=O)CCl)C(C(=O)NCCc2ccccc2)c2cccs2)cc1Cl (stereo not drawn),-88.9%,-98.2%,–
Cc1onc(C(=O)N2CCN(C(c3ccncc3)c3ccncc3)CC2)c1[N+](=O)[O-],-2.67%,-2.69%,-4.38% (inactive)
Cc1onc(C(=O)N2CCN(C(c3ccc(Cl)cc3)c3ccc(Cl)cc3)CC2)c1[N+](=O)[O-],-63.7%,-96.7%,–
COc1ccc(N(C(=O)CCl)C(C(=O)NCCc2ccccc2)c2cccs2)cc1Cl (stereo not drawn),-85.7%,-98%,–
